Values joined by “and” are separate entries in the source; they are usually repeats but may differ in a detail not shown here. Equal values may be shown once. Records with an inconclusive call do not appear. Entries that show only a call come without a potency. Some structures have more than one record in an assay (separate samples or runs), and their calls can disagree. Active and inactive are the calls of the source. Calls come from the whole dose curve; as a rule, active = well fitted cell-killing curve with a large enough effect in the repeat runs; inconclusive = weak or mixed curves, or effect the other way; inactive = flat fitted curve, though single readings scatter.
Potency is the fitted concentration of half-maximal effect.

The assay can be described thus: qHTS assay to identify small molecule agonists of the sonic hedgehog signaling (Shh) pathway - cell viability counter screen (AID 1259366). Note: nearly all actives have a fitted effect of over 50% in size. The conditions noted are these: NIH/3T3 Gli1-Luc viability, CellTiter-Fluor, 24 h; series mostly up to 92.4 µM. Summed up:
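Cytotoxicity counter screen run in the same wells as the Shh reporter assay. NIH/3T3 cells carrying a Gli1 response element–driven luciferase were treated with DMSO-dissolved compounds for 24hr, and live-cell protease activity was measured with CellTiter-Fluor.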
(In general: qHTS replaces the single test concentration by a dilution series.)
In the case of `Nc1ccc(N)c(Cl)c1`, the Potency is 61 µM (active). Regarding `CC1(C)C(C=C(Cl)Cl)C1C(=O)OCc1cccc(Oc2ccccc2)c1` (stereo unspecified), the Potency entry is “inactive”. For `CCCCCCCCCCC(CO)CCCCCCCC` (stereo unspecified), the Potency result is “inactive”.

On to `C=CCCCCCCCCCC`, for which the Potency result is “inactive”. As for `C=CCNCC=C`, the entry is “inactive”. Consider `Brc1nc2ccccc2s1`, for which the Potency result is “inactive”. The same measure for `CCCCCCCCCCCCO`: “inactive”; for `NC[C@H](O)c1ccc(O)c(O)c1`: “inactive”. As for `CCOC(=O)C(C)Oc1ccc(Oc2cnc3cc(Cl)ccc3n2)cc1` (stereo unspecified), the entry is “inactive”; as for `CCCN1C=CN(C)C1`, “inactive”; as for `O=C(O)COCCN1CCN(C(c2ccccc2)c2ccc(Cl)cc2)CC1` (stereo unspecified), “inactive”. The same measure for `Oc1ccc(C(c2ccc(O)cc2)C(Cl)(Cl)Cl)cc1`: “inactive and 68.6 µM (active)”; for `CCCCCCCCCCCCCO`: “inactive”. On to `c1ccc2c(c1)ccc1ncccc12`, for which the Potency entry is “inactive”.

As for `CN(Cc1cnc2nc(N)nc(N)c2n1)c1ccc(C(=O)N[C@@H](CCC(=O)O)C(=O)O)cc1`, the Potency result was “inactive”.

In the case of `Cc1ccc(S(=O)(=O)NCl)cc1`, the Potency result is “inactive”. Turning to `IC(I)I`, the Potency entry is “inactive”. As for `CN(C)C`, the entry is “inactive”; as for `COc1ccc(C(=O)c2ccccc2O)c(O)c1`, “inactive”. The same measure for `c1ccc2ncccc2c1`: “inactive”; for `CC/C(=C(/CC)c1ccc(O)cc1)c1ccc(O)cc1`: “inactive”.

In the case of `CN1CCOCC1`, the Potency entry was “inactive”.

Regarding `Cc1cccc(Nc2ccccc2C(=O)O)c1C`, the Potency result was “inactive”. In the case of `CC1(C)NC(=O)N(c2ccc([N+](=O)[O-])c(C(F)(F)F)c2)C1=O`, the Potency result is “inactive”. Turning to `C=CC(=O)OCCCC`, the Potency entry was “inactive”. Take `C[C@]12CC[C@@H]3c4ccc(O)cc4CC[C@H]3[C@@H]1CC[C@@H]2O`: the Potency entry is “inactive”.

Values taken from PubChem BioAssay (Tox21).
